# NS1 function inh – inhibitors of influenza NS1 protein function | AID 2326 | Potency, µM (highest dose often 46.1 µM), for inactives: at the highest dose activity, positive = more growth | actives 0.4% (n = 270,000); also: potency is read from the fitted curve at half-maximal effect; actives are rising curves; nearly all actives have a fitted effect of over 50% in size
#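 Compounds were scored for reversing the slow growth caused by influenza A NS1 in S. cerevisiae, measured by optical density at 600 nm. Assay medium contained 2% galactose at pH 6.0; NS1-free yeast of the same strain were the positive control.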
# Shiga inhibitor – blocks Shiga toxin action in Vero cells. Vero cells, Shiga toxin protein synthesis inhibition reporter. inhibition, % at 38.7 µM. actives 9.2% (n = 290,000). AID 2315; in the data active = inhibition mostly above about 28%, no sharp cut-off; inactive = mostly below about 43%; also: 0% is about no effect
# SARS PLpro yeast – blocks SARS-CoV papain-like protease in a yeast assay | S. cerevisiae expressing SARS-CoV PLpro, growth rescue | Potency, µM (series often up to 32.9 µM), for the others: at the highest dose activity, positive = growth rescue, actives largely listed as activators | actives 0.19% (n = 330,000); also: potency is read from the fitted curve at half-maximal effect; 0% is about no effect; nearly all actives have a fitted effect of over 55% in size
# CHX counter – counter-screen for Shiga toxin inhibitors: cycloheximide protein synthesis inhibition; cell reporter, cycloheximide protein synthesis inhibition counterscreen; AID 2314; actives 12% (n = 300,000); max response, %; in the data active = max response mostly above about 13%, no sharp cut-off; inactive = mostly below about 14%; also: read at 38.3 µM for the half of the compounds with a filed dose; 0% is about no effect
# Numbers without * were called inactive; ? = inconclusive; · = no result given; ! = not confirmed by another sample. Shown are actives, neighbours in structure and some others; about 12% of the full set was active somewhere. Unless noted, calls follow the shape of the full dose curve.
SMILES,NS1 function inh,Shiga inhibitor,SARS PLpro yeast,CHX counter
Cc1ccc(NC(=O)COC(=O)C2(C)CC2(Cl)Cl)cc1S(=O)(=O)N1CCOCC1 (centres undefined),·,·,-1.1%,·
Cc1nc2ccccc2cc1OCc1ccc(Cl)cc1,-23.1%,101.1*,-21.2%,54.0*
S=c1[nH]nc(-c2ccccn2)n1/N=C/c1ccc(-c2ccccc2Br)o1,·,9.8,-2.6%,7.4
Cc1ccc(NC(=O)CNS(=O)(=O)c2ccc(F)cc2)cc1C,-0.3%,52.0,13.8%,5.7
O=C(Nc1cccc(C(F)(F)F)c1)c1ccco1,-121.1%,11.9,-20.7%,11.5*
Cc1ccc2nc(-c3ccc(NS(=O)(=O)c4ccc(F)c(F)c4)cc3)sc2c1,-61.3%,95.8*,-91.0%,63.7*
O=C(NCCc1cn2ccsc2n1)c1cccs1,21.5%,24.9*,-8.2%,23.3*
CCOC(=O)Cc1csc(NC(=O)c2csc(C)c2)n1,7.4%,34.9*,-9.8%,27.6*
Cc1cccc(/C=N/NC(=O)c2cc(Br)ccc2O)n1,-61.0%,48.1*,-4.3%,31.7*
CCOc1cc(/C=N/NS(=O)(=O)c2ccc(OC)cc2)ccc1OCCN1CCOCC1,3.0%,1.7,8.7%,-2.0
CN(C)S(=O)(=O)c1ccc(C(=O)NCCOc2ccc(F)cc2)cc1,-4.5%,84.1*,4.2%,42.2*
Cn1c(CCNC(=O)c2ccco2)nc2cc(NC(=O)NC3CCCCC3)ccc21,-7.8%,2.7,1.6%,2.5
O=C(Oc1ccccc1)c1ccc2nsnc2c1,-5.6%,75.1*,29.0%,52.7*
COc1ccc(OC)c2nc(-c3ccncc3)ccc12,-1.5%,8.5,0.6%,15.0*
Cc1cc2c(s1)c1cnn(Cc3ccccc3F)c(=O)c1n2C(C)C,·,-5.8,·,16.2
O=C(O)C1CCCCC1C(=O)Nc1nc(-c2ccc(Cl)s2)cs1 (centres undefined),·,2.0,8.9%,-0.9
COc1c(/C=N/NS(=O)(=O)c2ccc(C)cc2)c(CCN(C)C(C)=O)cc2c1OCO2,-9.4%,13.0,7.4%,-1.3
O=C(/C=C\c1ccccc1OC(=O)c1ccccc1F)c1cc2ccccc2o1,-35.1%,62.9,-13.4%,43.8*
CN(CC(=O)Nc1cccc(S(=O)(=O)N(C)C)c1)Cc1ccccc1,6.2%,28.2,1.4%,23.4*
CC(=O)NC(CSC(CC(=O)c1ccco1)c1ccc(C)cc1)C(=O)O (centres undefined),·,105.4*,0.5%,57.0*
COc1nc(NCc2ccco2)nc(NC2CCCCC2)n1,-10.5%,41.9,-3.6%,26.3*
Cc1cc(C)n(-c2ccc(N3CCOCC3)nn2)n1,2.1%,56.7*,1.0%,32.9*
COc1cccc(CNC(=O)CCC2CCCN(c3cc(C)nc(N4CCCC4)n3)C2)c1 (centres undefined),9.7%,-2.6,0.7%,0.9
O=C(NCc1cccs1)c1cc2c(s1)-c1ccccc1OC2,-7.8%,32.0,-29.1%,20.0*
CCn1c(CNc2nc3ccccc3n2C(C)C)nc2ccccc21,0.4%,-11.0,7.1%,-1.1
SMILES,NS1 function inh,Shiga inhibitor,SARS PLpro yeast,CHX counter
CCN(C(=O)/C=C/c1ccc(OC)cc1)C1CCCCC1,-23.0%,15.9,-6.0%,11.8*
Cc1ccc(C)c(N2CCN(C(=O)CCC(=O)N3CCOc4ccc(Cl)cc43)CC2)c1,-16.7%,7.6,-24.1%,8.0
Nc1nonc1-c1noc(N2CCOCC2)n1,21.2%,13.9,0.1%,12.2
Cc1cccc(NCc2ccc(Br)cc2)n1,1.5%,109.0*,-1.0%,35.3*
Cc1c(C(=O)Nc2ccc(Oc3ccccc3)cc2)sc2nc3n(c(=O)c12)CCC3,13.0%,-17.3,-17.9%,-2.6
C=CCOc1ccc(/C(O)=C2/C(=O)C(=O)N(CCCn3ccnc3)C2c2cccs2)cc1 (centres undefined),-8.5%,137.3*,-2.0%,48.8*
C[C@H](NC(=O)[C@H]1N2C(=O)c3ccccc3C2SC1(C)C)C(=O)NCc1ccncc1 (some centres undefined),-5.0%,-8.9,1.6%,8.5
CCSc1nnc(NC(=O)CCCOc2ccc(C)cc2)s1,·,15.0,-0.4%,-4.0
COc1ccccc1N1CCN(CCCCNC(=O)c2ccc3ccccc3c2)CC1,4.5%,·,·,·
COc1ccc(C(=O)NNC(=O)C2CCCO2)cc1 (centres undefined),-1.0%,-2.4,-0.7%,-1.5
O=[N+]([O-])c1ccc2nc(SCc3ccccc3Cl)sc2c1,2.5%,23.4,0.4%,2.3
CCCc1nn(C)c(C(=O)Nc2ccc(CC)cc2)c1Cl,-7.8%,35.4*,-0.1%,17.4
COc1ccc(-c2ncc3ccccn23)cc1OC,18.6%,9.6,0.0%,24.1*
OCCOCCn1c2ccccc2c2ccccc21,-119.7%,-9.9,2.0%,-5.7
Cc1cccc2sc(NC(=O)C3CSC4(C)CCC(=O)N34)nc12 (centres undefined),14.6%,-4.6,-7.4%,1.5
S=C(NCC1(c2ccccc2)CCCC1)Nc1ccccc1,-31.6%,-6.9,0.6%,-6.2
c1ccc(C(c2cccc3c2ccc2ccccc23)[C@H](c2ccccc2)c2cccc3c2ccc2ccccc23)cc1 (some centres undefined),7.8%,·,·,·
Cc1cc(F)ccc1NC(=O)CCc1ccc(S(=O)(=O)N2CCOCC2)cc1,·,·,-0.1%,·
O=C1CC/C=C\C[C@@H](CC(=O)N(CCO)Cc2ccccc2)C(=O)N2CCC[C@H]2CO1,·,·,3.7%,·
c1ccc2c(-c3nc4ncccc4o3)cccc2c1,-81.0%,34.1,-12.2%,20.0*
CC1Cc2cc(-c3csc(N)n3)ccc2O1 (centres undefined),-110.8%,35.5*,-7.9%,26.1*
CCOC(=O)c1cnc(SCC(=O)OC)nc1N,5.2%,71.8,-0.8%,33.8*
Cc1ccc(CNC(=O)C2CCC(=O)N(Cc3ccccc3F)C2)s1 (centres undefined),4.0%,15.3,0.6%,31.5*
COc1ccc(-c2noc(CN(C)C(=O)c3ccoc3C)n2)cc1,-5.3%,25.2,1.1%,24.3*
O=C(NCc1ccccc1)c1ccc(-c2ccccc2C(F)(F)F)o1,-24.5%,11.4,-1.5%,37.1*!
SMILES,NS1 function inh,Shiga inhibitor,SARS PLpro yeast,CHX counter
Cn1c(CCNC(=O)c2ccco2)nc2cc(NC(=O)c3ccco3)ccc21,-4.2%,48.6*,-2.0%,22.5*
N#CCC(=O)N/N=C/c1ccc(Cl)cc1,-4.7%,-3.0,-0.1%,-2.5
COn1c(-c2ccccc2)nc2ncccc21,-0.3%,-4.7,-3.3%,4.3
CCCc1cc(=O)[nH]c(SCC(=O)Nc2sc3c(c2C(N)=O)CCCC3)n1,·,·,1.9%,·
CC(=O)c1ccc(N(CC(=O)NC2CCCC2)C(=O)c2csnn2)cc1,14.6%,6.8,0.8%,-1.6
O=C(Nc1cccnc1)c1cc(-c2ccccc2O)on1,-2.5%,77.2*,0.7%,47.8*
Cc1onc(-c2ccccc2Cl)c1-c1nc(-c2ccncc2)no1,-0.6%,6.2,-23.4%,-2.7
O=C(N/N=C/c1ccccc1)C(=O)N/N=C/c1ccccc1,-13.1%,20.1,-3.4%,-7.2
CCOc1cccc(C(=O)Nc2ccc3ccccc3c2)c1,-1.2%,36.8,-0.3%,20.6*
CCCOc1ccc(C(=O)Nc2ccc(N3CCN(C(C)=O)CC3)cc2)cc1,0.4%,52.2,9.9%,4.4
CC1CCC/C(=C\Nc2ccc(C(=O)O)cc2)C1=O (centres undefined),·,54.6*,1.5%,36.6*
O=[N+]([O-])c1cc([N+](=O)[O-])c2nonc2c1Nc1ccccc1O,-49.2%,72.6*,-8.8%,15.9*

# Screens (PubChem BioAssay)
